Assay outcomes deposited in PubChem BioAssay by Buhrlage Lab, Dana-Farber Cancer Institute and Novartis Institutes for BioMedical Research (Cambridge, Mass).
Hits are enriched below; roughly 14% of the tested compounds scored in any of these assays.
USP17 inh = human USP17-like deubiquitinase inhibition | A8MUK1 | purified USP17, Ub-rhodamine cleavage fluorescence, 3 h | inhibition, % at 50 µM | 47,000 compounds, 6.5% hits | AID 1645855
USP10 block = inhibitors of human USP10 deubiquitinase. purified USP10, Ub-rhodamine fluorescence, 60 min. inhibition, % at 20 µM. 47,000 compounds, 1.1% hits
Target sequence (Q14694 whole entry, looked up): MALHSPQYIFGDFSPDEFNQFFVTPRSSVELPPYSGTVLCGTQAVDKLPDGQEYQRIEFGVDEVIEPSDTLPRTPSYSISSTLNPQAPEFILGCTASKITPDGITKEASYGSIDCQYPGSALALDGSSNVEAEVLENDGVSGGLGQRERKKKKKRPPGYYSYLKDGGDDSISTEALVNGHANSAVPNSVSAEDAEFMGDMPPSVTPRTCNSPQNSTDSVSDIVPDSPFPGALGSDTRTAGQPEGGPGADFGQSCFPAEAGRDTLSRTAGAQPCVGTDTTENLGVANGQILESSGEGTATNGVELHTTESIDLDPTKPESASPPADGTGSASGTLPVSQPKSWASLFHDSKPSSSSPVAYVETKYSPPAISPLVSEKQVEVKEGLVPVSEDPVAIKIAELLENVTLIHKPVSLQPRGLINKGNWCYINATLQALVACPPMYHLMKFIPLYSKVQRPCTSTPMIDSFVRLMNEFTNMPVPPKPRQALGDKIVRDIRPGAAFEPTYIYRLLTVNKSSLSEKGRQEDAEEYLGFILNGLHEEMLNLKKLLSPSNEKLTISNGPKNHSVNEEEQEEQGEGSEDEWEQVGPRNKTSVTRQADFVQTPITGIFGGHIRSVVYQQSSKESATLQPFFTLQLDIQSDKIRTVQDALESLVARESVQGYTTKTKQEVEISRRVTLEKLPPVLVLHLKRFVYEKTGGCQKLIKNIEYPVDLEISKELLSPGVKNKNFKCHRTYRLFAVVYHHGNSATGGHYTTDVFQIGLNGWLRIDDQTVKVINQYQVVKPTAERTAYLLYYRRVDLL
USP8 block = human USP8 deubiquitinase inhibition; inhibition, % at 20 µM; 47,000 compounds, 4.2% hits; purified USP8, Ub-rhodamine cleavage fluorescence, 30 min; P40818; AID 1645853
USP28 inh = human USP28 deubiquitinase inhibition; Q96RU2; purified USP28, Ub-rhodamine cleavage fluorescence, 30 min; inhibition, % at 25 µM; 47,000 compounds, 3% hits
USP30 inh = blocks human USP30 ubiquitin-rhodamine cleavage. 47,000 compounds, 5.3% hits. AID 1645860. inhibition, % at 25 µM. Q70CQ3. purified USP30, Ub-rhodamine cleavage fluorescence
Starred values were filed as active, the others as inactive; . = no result given. Rule as the data show it: active = inhibition above about 30%; inactive = the rest.

SMILES	USP17 inh	USP10 block	USP8 block	USP28 inh	USP30 inh
Cc1cc(NCC(=O)NCc2ccc(F)cc2)n2nc(-c3cccnc3)nc2n1	-1	-1	-26	-8	-1
Cc1ccc(-n2nnc(C(=O)NC3CCCCC3)c2N)cc1	53*	2	0	0	2
CCN1Cc2c(C(=O)N3CC=CC3)ncn2-c2ccccc2S1(=O)=O	-34	-3	-16	-17	-71
O=C(Cn1c(=O)n(Cc2ccncc2)c(=O)c2ncccc21)Nc1ccccc1	-1	-4	13	3	-1
O=C(Cn1cccc(S(=O)(=O)N2CCCCCC2)c1=O)N1CCCc2ccccc21	-33	-7	-70	-21	-67
Cn1c(=O)sc2cc(NC(=O)c3ccc(Br)cc3)ccc21	59*	1	3	-2	-49
Cc1ccc(N2CC(c3nnc(NC(=O)CCc4ccccc4)s3)CC2=O)cc1 (centres undefined)	18	26	56*	15	29
O=C(NCCCN1CCCC1=O)c1cc2cn(C3CC3)cc2s1	14	-10	66*	-44	-209
COc1ccc2c(c1)C=C(C(=O)Nc1ncc(Cc3ccc(C)cc3)s1)C=CO2	-3	9	-14	6	-16
N#Cc1c(-c2ccccc2)nc(SCc2ccccc2Cl)nc1N1CCOCC1	9	7	7	9	12
CCc1ccccc1NC(=O)CCc1c(C)nc2c(c1C)c(=O)n(C)c(=O)n2C	20	2	22	9	16
O=C(Nc1ccccc1)N1CCc2nc3ccccc3n2CC1	13	2	18	7	27
CC1(C)OC2=C(C(=O)c3cc(O)cc(O)c3C2=O)c2cc(CO)c(O)cc21	82*	-4	10	27	0
CCC(C)Nc1nc2c(-c3ccc(Cl)cc3)nnn2c2ccccc12 (centres undefined)	18	4	2	-3	-2
Cc1noc(-c2cccc(=O)n2CC(=O)Nc2ccc(C)c(C)c2)n1	71*	3	4	7	14
Cc1cc(=O)n(CC(=O)NCc2ccc3c(c2)OCO3)c(-c2ccc(F)cc2)n1	7	13	-1	-1	2
COc1ccc(NC(=O)c2cnc(N3CCCCC3)nc2C)cc1OC	-19	-4	-55	44*	-33
COc1cccc(OC)c1C(=O)Nc1c(NCc2ccccc2)c2ccccc2oc1=O	30*	0	-52	18	17
CC(C)c1ccc(NC(=O)C2C3C=CC4(O3)C2C(=O)N(CCc2ccc(Cl)cc2)C4C(=O)NC2CCCCC2)cc1 (centres undefined)	14	9	54*	6	5
O=C(CCc1ccccc1)Nc1cc(F)c2nc(N3CCCCC3)ccc2c1	28	-3	70*	10	-14
O=C(NCc1ccccc1)c1ccccc1OCc1ccc2c(c1)OCO2	31*	13	17	3	35*
Cc1nc(SCC(=O)Nc2ccc(C)c(Cl)c2)c2oc3ccccc3c2n1	44*	-1	1	11	39*
O=C(NC1CCCC1)c1ccc2noc(-c3ccc(Cl)cc3)c2c1	39*	0	-1	-11	-36
COc1ccc(CO)c2nc3cccc(C(=O)O)c3nc12	23	-1	18	8	-32
Cc1nccn1CCCNC(=O)c1ccn(-c2ccccc2Cl)n1	5	1	-2	.	.
SMILES	USP17 inh	USP10 block	USP8 block	USP28 inh	USP30 inh
COc1cccc(-c2noc(C(=O)NCCc3ccccc3OC)n2)c1	-10	1	-1	-17	-5
Cc1ccc(NC(=O)Nc2ccc(C)n(CC(=O)Nc3ccc(C)cc3C)c2=O)cc1	79*	63*	69*	53*	74*
Cc1cccc(OCCCSc2nc3ccccc3[nH]2)c1	19	14	-11	45*	27
COc1cccc(C2CC(=O)Nc3c2sc(C(=O)O)c3-c2ccc(C)cc2)c1 (centres undefined)	14	3	17	3	30*
O=C(CC12CC3CC(CC(C3)C1)C2)NC(c1ccccc1)c1ccccc1	13	9	15	14	26
COc1ccc(-c2cc(C(=O)NCC(c3ccc(C)cc3)N3CCCC3)no2)cc1 (centres undefined)	-31	-10	-1	-27	-99
Cn1ccc2ccn(Cc3nc(-c4ccccn4)no3)c(=O)c21	2	-4	15	15	1
COc1cc2c(cc1OC)-c1cc(N(C(C)=O)c3ccc4c5c(cccc35)CC4)nc(=O)n1CC2	38*	-14	12	-16	-96
